These results are taken from PubChem BioAssay (EPA / NIEHS).

The source made the active and inactive calls. The calls were made as follows: active = hit-call score of the fitted dose curve at least 0.9, where 1 is the maximum; inactive = score below 0.9.

Assay [1] can be described thus: ATG_CRE_CIS: Attagene CIS-FACTORIAL HepG2 Assay for human cAMP Responsive Element (CRE) binding protein 3 (AID 2282926). The note with it: HepG2 CRE cis-reporter, Attagene multiplexed mRNA; actives raise or lower the signal. In short, it runs like this: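 Cells carrying cis-regulated reporter constructs respond through their own endogenous factors. After 24 h treatment, RNA is reverse-transcribed, amplified, labelled and sized by capillary electrophoresis; up- and down-regulation are both scored against vehicle.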

For assay [2], the target named is CCAAT/enhancer-binding protein beta (Homo sapiens) (UniProt P17676). The assay can be described thus: ATG_C_EBP_CIS: Attagene CIS-FACTORIAL HepG2 Assay for human CCAAT/Enhancer Binding Protein (C/EBP) beta (AID 2282927). The settings on record: HepG2 Attagene cis-factorial transcription factor reporter; actives raise or lower the signal. The gist of the method:
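Chemical-treated HepG2 cells (24 h) bearing cis-regulated reporter constructs were processed for total RNA, then reverse transcription, PCR amplification, fluorescent primer extension and fragment analysis; gain- and loss-of-signal were fitted against DMSO.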

A short description of assay [3]: ATG_CMV_CIS: Attagene CIS-FACTORIAL HepG2 Assay for human CMV (Internal Marker) (AID 2282928).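 Also: endpoint acts as a background internal control marker rather than a target.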 The settings on record: HepG2 CMV promoter reporter, transcription factor profiling; actives raise or lower the signal. In short, it runs like this: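 Bidirectional fits against DMSO are applied to reporter mRNA, read by RT-PCR with capillary electrophoresis, from HepG2 cells exposed 24 h. The endpoint serves as an internal CMV background marker within the cis-factorial reporter panel.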

A short description of assay [4]: ATG_DR4_LXR_CIS: Attagene CIS-FACTORIAL HepG2 Assay for human Liver X Receptor (LXR), DR4 submotif (AID 2282929). The settings on record: HepG2 Attagene DR4 cis-reporter, mRNA transcription; actives raise or lower the signal. The gist of the method:
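After transient transfection with multiplexed cis-promoter reporter units, HepG2 cells received test chemicals for 24 h. Reporter mRNA induction, detected by fluorescence after RT-PCR and capillary electrophoresis, was scored relative to DMSO.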

For assay [5], the target named is Aryl hydrocarbon receptor (Homo sapiens) (UniProt P35869). The assay can be described thus: ATG_Ahr_CIS: Attagene CIS-FACTORIAL HepG2 Assay for human Aryl Hydrocarbon Receptor (Ahr) (AID 2282930). The note with it: HepG2 AhR cis-factorial reporter transcription; actives raise or lower the signal. The gist of the method:
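Following 24 h of chemical dosing, transfected HepG2 liver cells with cis-driven reporter units were lysed for RNA; reporter mRNA was quantified via RT-PCR and capillary electrophoresis, and responses fitted bidirectionally from DMSO.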

The nature of assay [6]: ATG_AP_1_CIS: Attagene CIS-FACTORIAL HepG2 Assay for human Activator Protein 1 (AP-1) (AID 2282931). The note with it: HepG2 Attagene cis-factorial AP-1 reporter mRNA; actives raise or lower the signal. In short, it runs like this: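 After 24 h incubation with test chemical, RNA from transfected HepG2 cells was reverse-transcribed, amplified, fluorescently labelled and digested before capillary electrophoresis. Reporters were driven by cis-regulatory promoters; activity fitted bidirectionally versus DMSO.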

The nature of assay [7]: ATG_AP_2_CIS: Attagene CIS-FACTORIAL HepG2 Assay for human Activator Protein 2 (AP-2) (AID 2282932). The note with it: HepG2 AP-2 cis-reporter, Attagene transcription factor profiling; actives raise or lower the signal. The gist of the method:
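Cells (HepG2) transfected with promoter-driven reporter constructs, treated 24 h. Total RNA reverse-transcribed, reporter cDNA PCR-amplified, FAM-labelled by primer extension, digested, resolved by capillary electrophoresis. Activity fitted both directions versus DMSO.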

Assay [8] in a line: ATG_BRE_CIS: Attagene CIS-FACTORIAL HepG2 Assay for human Bone Morphogenetic Protein (BMP) Response Element (BRE) (AID 2282933). The settings on record: HepG2 BMP response element reporter, Attagene transcription factor profiling; actives raise or lower the signal. In short, it runs like this:
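Read-out: reporter mRNA induction quantified by RT-PCR and capillary electrophoresis after 24 h chemical exposure of transfected HepG2 cells. Endogenous factor activity on the BMP response element; gain or loss fitted against DMSO baseline.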

For assay [9], the target named is Transcription factor E2F1 (Homo sapiens) (UniProt Q01094). The assay can be described thus: ATG_E2F_CIS: Attagene CIS-FACTORIAL HepG2 Assay for human E2F Transcription Factor 1 (AID 2282935). The settings on record: HepG2 Attagene cis-reporter, E2F reporter RNA transcripts; actives raise or lower the signal. The gist of the method:
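First, HepG2 cells were transfected with reporter transcription units. Next, they were dosed for 24 h. Then RNA was isolated, converted to cDNA, PCR-amplified, FAM-labeled, HpaI-digested and analyzed by capillary electrophoresis.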

CCAAT/enhancer-binding protein beta (Homo sapiens), sequence (P17676 whole entry, looked up, the tested form may be a part): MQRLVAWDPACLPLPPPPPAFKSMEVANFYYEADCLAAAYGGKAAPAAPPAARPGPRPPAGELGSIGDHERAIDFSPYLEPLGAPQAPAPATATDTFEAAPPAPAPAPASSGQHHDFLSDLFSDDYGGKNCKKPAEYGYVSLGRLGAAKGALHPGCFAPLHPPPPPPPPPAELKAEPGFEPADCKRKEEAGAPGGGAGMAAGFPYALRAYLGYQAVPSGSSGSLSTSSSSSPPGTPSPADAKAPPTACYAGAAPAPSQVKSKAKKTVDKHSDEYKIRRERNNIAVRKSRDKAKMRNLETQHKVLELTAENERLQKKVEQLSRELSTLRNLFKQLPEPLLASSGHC
Transcription factor E2F1 (Homo sapiens), sequence (Q01094 whole entry, looked up): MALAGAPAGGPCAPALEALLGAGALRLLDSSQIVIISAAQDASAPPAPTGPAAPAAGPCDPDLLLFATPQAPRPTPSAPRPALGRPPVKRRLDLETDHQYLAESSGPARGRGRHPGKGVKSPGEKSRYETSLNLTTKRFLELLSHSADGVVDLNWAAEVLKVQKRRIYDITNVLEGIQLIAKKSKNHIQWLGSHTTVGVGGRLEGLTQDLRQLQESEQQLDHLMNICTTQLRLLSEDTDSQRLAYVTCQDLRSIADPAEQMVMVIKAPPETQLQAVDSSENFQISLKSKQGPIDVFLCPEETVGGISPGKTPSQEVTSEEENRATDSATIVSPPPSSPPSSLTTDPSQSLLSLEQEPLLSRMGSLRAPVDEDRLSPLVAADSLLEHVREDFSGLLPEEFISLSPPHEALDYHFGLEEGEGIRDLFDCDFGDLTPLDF
Aryl hydrocarbon receptor (Homo sapiens), sequence (P35869 whole entry, looked up): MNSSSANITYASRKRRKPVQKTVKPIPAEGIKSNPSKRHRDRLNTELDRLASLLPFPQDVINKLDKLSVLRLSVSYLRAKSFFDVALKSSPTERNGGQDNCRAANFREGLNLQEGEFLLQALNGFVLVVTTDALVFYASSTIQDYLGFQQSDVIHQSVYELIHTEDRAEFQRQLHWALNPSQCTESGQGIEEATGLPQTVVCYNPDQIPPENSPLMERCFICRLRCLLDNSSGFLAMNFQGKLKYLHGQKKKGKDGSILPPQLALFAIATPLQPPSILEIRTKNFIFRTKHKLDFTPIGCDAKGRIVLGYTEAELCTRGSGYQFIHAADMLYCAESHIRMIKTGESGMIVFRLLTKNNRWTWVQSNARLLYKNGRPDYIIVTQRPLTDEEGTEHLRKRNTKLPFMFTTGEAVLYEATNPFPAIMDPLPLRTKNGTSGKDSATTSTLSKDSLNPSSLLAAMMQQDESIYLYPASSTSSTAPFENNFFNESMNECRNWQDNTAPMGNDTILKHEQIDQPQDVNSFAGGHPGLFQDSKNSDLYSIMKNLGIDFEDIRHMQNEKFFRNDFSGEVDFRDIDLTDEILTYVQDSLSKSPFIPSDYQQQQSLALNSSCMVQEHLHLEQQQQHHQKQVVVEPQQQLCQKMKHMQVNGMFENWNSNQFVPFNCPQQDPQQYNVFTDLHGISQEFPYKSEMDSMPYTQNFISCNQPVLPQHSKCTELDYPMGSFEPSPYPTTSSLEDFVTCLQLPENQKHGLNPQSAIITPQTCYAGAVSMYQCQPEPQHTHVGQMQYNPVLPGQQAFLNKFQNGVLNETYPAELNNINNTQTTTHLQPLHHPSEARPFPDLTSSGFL

Regarding `COC(C)CCO` (centres undefined), the compound was called inactive in [1], in assay [2], in assay [3], in [4], in [5] and in assay [7]. Also, the call in assay [8] and in assay [9] was inactive. In [6], the AC50 is 42.4 µM (active).
`CO[Si](C)(OC)c1ccccc1`: the call in assay [1], in assay [2], in assay [3], in assay [4], in assay [6] and in assay [7] was inactive. The call in assay [8] and in assay [9] was inactive. Moreover, the AC50 in assay [5] was 130 µM (active).
Regarding `CCCCCCCCCCCCCCCC(=O)O`, the result in assay [1], in assay [2], in [3], in assay [4], in assay [5] and in assay [6] was inactive. Besides, the compound was classed as inactive in [7], in assay [8] and in assay [9].
Take `CCCCCCCCCCC(CO)CCCCCCCC` (centres undefined): the compound was classed as inactive in assay [1], in assay [2], in assay [3], in assay [4], in assay [5] and in [6]. Further, the result in assay [7], in [8] and in [9] was inactive.
Take `CC(=O)OCC=Cc1ccccc1`: the call in assay [1], in assay [2], in [3], in assay [4], in [5] and in assay [6] was inactive. Also, the result in assay [7], in assay [8] and in assay [9] was inactive.
As for `COc1cc(C=O)ccc1OC(=O)C(C)C`, the outcome in assay [1], in assay [2], in [3], in assay [4], in assay [5] and in assay [6] was inactive. Moreover, the result in assay [7], in assay [8] and in assay [9] was inactive.
Consider `CC(C)(CO)[N+](=O)[O-]`, for which the call in [1], in assay [2], in assay [3], in assay [4], in [5] and in [6] was inactive. In addition, the compound was classed as inactive in assay [7], in assay [8] and in [9].
As to `CC(=O)OCc1ccc2c(c1)OCO2`, the compound was classed as inactive in assay [1], in assay [2], in [3], in assay [4], in assay [5] and in assay [6]. The compound was classed as inactive in assay [7], in assay [8] and in assay [9].
Regarding `CC(C)(Oc1ccc(CCNC(=O)c2ccc(Cl)cc2)cc1)C(=O)O`, the outcome in assay [1], in assay [2], in [3], in assay [4], in assay [5] and in assay [6] was inactive. For the same compound, the compound was classed as inactive in assay [7], in assay [8] and in assay [9].
As to `NCCOCCO`, the outcome in [1], in assay [2], in [3], in assay [4], in assay [5] and in [6] was inactive. Further, the call in assay [7], in assay [8] and in assay [9] was inactive.
As for `O=C(O)c1ccc([N+](=O)[O-])cc1`, the compound was classed as inactive in [1], in [2], in [3], in assay [4], in [5] and in [6]. In addition, the outcome in assay [7], in [8] and in assay [9] was inactive.
On to `C=CC(=O)NCOCC(C)C`, for which the call in [1], in assay [2], in assay [3], in assay [4], in [5] and in assay [6] was inactive. Also, the result in assay [7], in assay [8] and in assay [9] was inactive.
Take `CN(CCOc1ccc(CC2SC(=O)NC2=O)cc1)c1ccccn1` (centres undefined): the compound was called inactive in assay [1], in [2], in assay [3], in assay [4], in [5] and in assay [6]. Besides, the outcome in [7], in [8] and in [9] was inactive.
With `C[Si](O[Si](C)(C)C)O[Si](C)(C)C`, the outcome in assay [1], in [2], in assay [3], in [4], in assay [6] and in assay [7] was inactive. Further, the outcome in assay [8] and in [9] was inactive. Moreover, the AC50 in assay [5] is 52.8 µM (active).
For `CCCCCCCCCC=O`, the compound was classed as inactive in assay [1], in [2], in assay [3], in assay [4], in assay [5] and in assay [6]. In addition, the compound was classed as inactive in assay [7], in assay [8] and in assay [9].
As for `CC1=CC(=O)NS(=O)(=O)O1`, the outcome in assay [1], in assay [2], in assay [3], in [4], in assay [5] and in assay [6] was inactive. In addition, the compound was called inactive in [7], in assay [8] and in assay [9].
As for `COc1ccnc(CS(=O)c2nc3cc(OC(F)F)ccc3[nH]2)c1OC` (centres undefined), the compound was called inactive in assay [1], in assay [2], in assay [3], in assay [4], in assay [5] and in [6]. In addition, the result in assay [7], in assay [8] and in assay [9] was inactive.
For the compound `O=c1[nH]nnc2ccccc12`, the call in [1], in assay [2], in assay [3], in assay [4], in [5] and in assay [6] was inactive. Besides, the outcome in assay [7], in assay [8] and in assay [9] was inactive.
On to `Nc1ccc(F)c([N+](=O)[O-])c1`, for which the compound was called inactive in assay [1], in [2], in assay [3], in assay [4], in [5] and in assay [6]. For the same compound, the outcome in assay [7], in [8] and in assay [9] was inactive.
Regarding `OCCOCCOCCOCCO`, the outcome in assay [1], in assay [2], in assay [3], in assay [4], in assay [6] and in assay [7] was inactive. The result in assay [8] and in [9] was inactive. The AC50 in assay [5] is 40.5 µM (active).
For `c1ccc2[nH]ccc2c1`, the result in [1], in assay [2], in assay [3], in assay [4], in assay [6] and in assay [7] was inactive. Besides, the compound was called inactive in assay [8] and in assay [9]. Further, the AC50 in assay [5] is 14.6 µM (active).
Consider `CCCCO`, for which the call in [1], in assay [2], in assay [3], in assay [4], in assay [5] and in assay [6] was inactive. For the same compound, the result in assay [7], in [8] and in assay [9] was inactive.
For the compound `CC1CCC2CC1C2(C)C` (centres undefined), the result in assay [1], in [2], in [3], in assay [4], in assay [5] and in assay [6] was inactive. Moreover, the call in assay [7], in assay [8] and in [9] was inactive.
For the compound `CC[Si](OC(C)=O)(OC(C)=O)OC(C)=O`, the compound was classed as inactive in assay [1], in assay [2], in assay [3], in [4], in assay [5] and in assay [6]. For the same compound, the outcome in assay [7], in [8] and in [9] was inactive.
Take `O=P(c1ccccc1)(c1ccccc1)c1ccccc1`: the compound was classed as inactive in assay [1], in [2], in assay [3], in assay [5], in [6] and in assay [7]. In addition, the outcome in assay [8] and in assay [9] was inactive. The AC50 in [4] was 58.6 µM (active).
For `S=C(S)NCCNC(=S)S`, the compound was classed as inactive in assay [1], in [2], in assay [3], in assay [4], in [5] and in assay [6]. The result in assay [7], in assay [8] and in [9] was inactive.

The term AC50 denotes the midpoint of the concentration-response curve, whichever way the signal moves.
